Reference: ChEMBL document CHEMBL4513216, “Probing the Open Global Health Chemical Diversity Library for Multistage-Active Starting Points for Next-Generation Antimalarials” (ACS Infect Dis, 2020)
Screen size: about 69,000 compounds; about 8,600 (12%) showed an effect of 50% or more. The full list was thinned out, with strong results kept by preference.

Tested on: Plasmodium berghei
Assay: Screen against P. berghei liver stage (PbLuc), transformed with Luciferase, at 10uM
Type: functional, HepG2
Settings: tested at 10 uM

Row | Structure (SMILES) | INHIBITION [%]
1 | Cc1nc(-c2cncnc2C2CCCNC2)no1 (configuration not stated) | -3.45
2 | Cc1ccc(CN2CCCC3(CCCN3S(C)(=O)=O)C2)s1 (configuration not stated) | 63.8
3 | CC(O)CNC(=O)NCc1ccc(N2CCNC(=O)C2)cc1 (configuration not stated) | 39.5
4 | CS(=O)(=O)c1cc(NC(=O)COc2ccccc2F)cc(C(=O)O)c1 | 1.98
5 | COc1ccccc1C(O)CNC(=O)Nc1ccccn1 (configuration not stated) | 35.9
6 | Cc1nc(CN2CCN(C)C(=O)C23CCN(C(C)C)CC3)cs1 | 32.5
7 | C1CCN(CCOC2CCNCC2)CC1 | 3.63
8 | Cc1noc(C)c1CN1CCN(CCN(C)C)c2ncccc2C1 | 23.3
9 | CN(C)c1nccc(C2CCCN(C(=O)CO)C2)n1 (configuration not stated) | 23.2
10 | CSCc1cc(F)ccc1CNC(=O)N1CCCC1 | -110
11 | CCN1CCN(C(=O)C2CC(=O)N(c3cnn(C(C)C)c3)C2)CC1 (configuration not stated) | 23.1
12 | O=C(Nc1ccccc1OCCc1ccccn1)N1CCOCC(O)C1 (configuration not stated) | 12.3
13 | Cc1ccc2cc(C3(O)CCN(C(=O)CSC(C)C)CC3)ccc2n1 | 81.6
14 | O=C1NCC2(CCCN(C(=O)CCn3cnc4ccccc43)CC2)O1 (configuration not stated) | 35.8
15 | COc1ccc(-c2cc(C3CCNCC3)nc(C)n2)cc1 | -29.9
16 | Cc1cnc(NC(C)Cc2cnccn2)nc1N(C)C (configuration not stated) | 0.705
17 | O=c1ccc2c(n1CC1CC1)CCC(NCc1cccs1)C2 (configuration not stated) | 92.8
18 | CC(C)N1CCOCC2(CN(Cc3nccs3)CCO2)C1 (configuration not stated) | 10.3
19 | Nc1nc(Sc2cccs2)cc(N2CC[C@H](CO)[C@H](O)C2)n1 | -28
20 | O=C(c1ccccc1F)N1CCN(c2ccc(-n3cccn3)nn2)CC1 | 0.472
21 | O=C(c1cnc2[nH]c(=O)[nH]c(=O)c2c1)N1CCCC1C1CCCCC1 (configuration not stated) | -1.35
22 | N#Cc1cccnc1N1CCN(S(=O)(=O)NCc2ccccc2)CC1 | 11.5
23 | COc1ccc(C(C(=O)O)N(C)CCN2CCCC2)c(C)c1 (configuration not stated) | 52.8

Row | Structure (SMILES) | INHIBITION [%]
24 | CCCNC(=O)Nc1cc2c(cc1SC)OCCO2 | 8.47
25 | CC[C@@H](c1ccccc1)n1c(C2CC2)n[nH]c1=O | 37.3
26 | COCC1CN(S(=O)(=O)c2ccc(C)cc2)Cc2c1cnn2C (configuration not stated) | 34.9
27 | C[C@@H](NC(=O)c1ccc(Cl)cc1)c1onc(-c2cccnc2)c1C(=O)O | -4.82
28 | O=C(NCCNC(=O)C1CCN(c2ncccn2)CC1)c1ccoc1 | 15.1
29 | O=C(c1ccnc(N2CCOC(C(F)(F)F)C2)c1)N1CCOCC1 (configuration not stated) | 12.7
30 | CCOC(C)c1nccn1CC(=O)Nc1cc(C)on1 (configuration not stated) | 15.4
31 | COc1ccc(OC2CCN(C(=O)c3ccc(C)[nH]c3=O)CC2)cc1 | 29.85
32 | CNC(=O)c1sc2ccccc2c1C1CCN(c2cc(C)nc(C)n2)C1 (configuration not stated) | 74.9
33 | Cc1c(NC(=O)c2cnc[nH]2)cccc1C(=O)NC(C)(C)C | 34.5
34 | O=c1cc(N2CCNCC2)cnn1CCc1ccc(F)cc1 | 32.8
35 | Cc1ccccc1C(N)c1ccncc1 (configuration not stated) | -1.38
36 | CCC1CN(CCCO)c2ccccc2O1 (configuration not stated) | 29.8
37 | O=C(CC1CC1)NC1CCc2c(ccc(=O)n2CC2CC2)C1 (configuration not stated) | -5.63
38 | CN(C)S(=O)(=O)N1CCCC1c1cccc(-n2ccnc2)n1 (configuration not stated) | 33.7
39 | O=C1CCN(Cc2cnc3c(-c4ccccc4)cnn3c2)CCN1 | 29.2
40 | c1cnc(N2CCCC(c3n[nH]c4ncccc34)C2)nc1 (configuration not stated) | -27.1
41 | CSCC(C)(O)CNS(=O)(=O)c1cccc(Cl)c1 (configuration not stated) | -33.5
42 | CCC(C(=O)NC1(COC)CCCC1)n1cccn1 (configuration not stated) | 8.08
43 | O=C(NCC1CCCN(Cc2cccc3nonc23)C1)c1ccc[nH]1 (configuration not stated) | 70.3
44 | Cn1cc(C[C@H]2[C@H](N3CCOCC3)CCN2C(=O)c2ccc[nH]2)cn1 | 55.5
45 | CCCc1nc(NCCCn2ccnc2)c2c(n1)c(C)nn2CC | 17.7
46 | CC(C)CNC(=O)c1sccc1-n1cnnn1 | 32.3

Row | Structure (SMILES) | INHIBITION [%]
47 | Cc1csc(C(C)(C)NCCNS(C)(=O)=O)n1 | -1.75
48 | COc1cccc(C(=O)NS(=O)(=O)c2cncc(Br)c2)c1OC | 15.1
49 | CC1CN(CC2CCCC2)CCN1c1ccc2nncn2n1 (configuration not stated) | 82.6
50 | NC(=O)c1ccc(N2CCCCC2)c(NC(=O)c2cncc(Br)c2)c1 | 46.8
51 | O=C(CCc1ccsc1)NS(=O)(=O)Cc1ccon1 | 55.4
52 | Cc1noc(C2CCCCN2C(=O)NCc2ccco2)n1 (configuration not stated) | 26.4
53 | CC1CCN(CCNCc2cc(-c3ccccc3)cn3nnnc23)CC1 | 23.2
54 | O=C(NCCN1CCOCC1)c1ccnn1-c1ccc2ccccn12 | 94
55 | Cc1nccn1[C@@H]1CC[C@@H](N(C)S(=O)(=O)c2ccccc2F)[C@H]1O | -0.05
56 | COc1ccc(CN2CCC3(CC2)NC(=O)CC3c2ccncc2)cc1 (configuration not stated) | 30.7
57 | CC(C)c1nn(C)c(N(C)C)c1CNCc1ccc2c(c1)OCO2 | 3.75
58 | Cc1ncccc1C(=O)N1CCC2(CCc3ccccc3C(=O)N2)C1 (configuration not stated) | 13.79
59 | O=C1CSC(c2ccc(F)c(Cl)c2)c2c(n(C3CCOCC3)[nH]c2=O)N1 (configuration not stated) | 72.8
60 | Cn1ccnc1CNCCNc1ncc(Cl)cc1Cl | 1.51
61 | Cc1ccc(CN(C(=O)NCC2CCS(=O)(=O)C2)C2CC2)o1 (configuration not stated) | -39.2
62 | Cc1cc(C(=O)N2CCCC(c3cc(=O)nc4n3CCC4)C2)on1 (configuration not stated) | 20.6
63 | Cc1cccc(OC2CCN(c3nccnc3C#N)CC2)n1 | 11.4
64 | CC(NCc1cnn(C)c1)c1ccc(OCc2nccn2C)cc1 (configuration not stated) | 49.5
65 | Cc1nc(CN(C)C2CCN(CCCOc3ccccc3)C2)no1 (configuration not stated) | 31.9
66 | O=C(NC(CC(F)(F)F)c1ccc(Cl)cc1)c1nc(=O)[nH][nH]1 (configuration not stated) | -7.17
67 | CNC(=O)COC1COC2(CCN(c3ccc(C)nn3)CC2)C1 (configuration not stated) | 54.1
